PKM2 act – qHTS Assay for Activators of Human Muscle isoform 2 Pyruvate Kinase | Pyruvate kinase PKM (Homo sapiens), P14618 | purified PKM2, Kinase-Glo ATP luminescence, activation; response scale: 0% is enzyme alone, no compound | Potency, µM (titrated, usually from 57.5 µM), inactives show top-dose activation, most hits filed as activators | 260,000 compounds, 0.34% hits | AID 1631, 2009; also: potency is read from the fitted curve at half-maximal effect; % is scaled to controls: 0 for no effect and ±100 for the full control effect; nearly all actives have a fitted effect of over 55% in size
Target sequence (P14618 whole entry, looked up, canonical isoform): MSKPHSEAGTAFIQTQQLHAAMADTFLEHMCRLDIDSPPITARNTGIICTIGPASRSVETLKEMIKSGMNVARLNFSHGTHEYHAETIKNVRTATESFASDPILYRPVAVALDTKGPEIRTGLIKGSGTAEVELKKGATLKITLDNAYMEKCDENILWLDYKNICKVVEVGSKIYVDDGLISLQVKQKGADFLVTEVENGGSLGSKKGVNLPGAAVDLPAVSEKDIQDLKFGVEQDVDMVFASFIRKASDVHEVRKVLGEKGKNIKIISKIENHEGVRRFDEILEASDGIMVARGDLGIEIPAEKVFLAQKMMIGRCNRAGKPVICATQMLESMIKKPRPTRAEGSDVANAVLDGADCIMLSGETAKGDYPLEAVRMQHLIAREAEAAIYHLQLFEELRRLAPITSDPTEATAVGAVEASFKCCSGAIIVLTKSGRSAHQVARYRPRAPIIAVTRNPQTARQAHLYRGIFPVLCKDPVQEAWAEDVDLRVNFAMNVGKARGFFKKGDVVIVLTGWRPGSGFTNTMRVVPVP
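ATP formation by purified human PK-M2, quantified via coupled luciferase luminescence after 1 h at room temperature with 0.1 mM ADP and 0.5 mM PEP final.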
uPA generation – qHTS for Inhibitors of Cell Surface uPA Generation; cell surface uPA generation assay, qHTS; Potency, µM (top dose mostly 38.3 µM), without a hit: at the top dose activity change, negative = inhibition, usual class: inhibitors; 330,000 compounds, 0.31% hits; AID 540303, 2011; active = well fitted inhibition curve with a large enough effect; tested in mouse RAW 264.7 cells; also: potency is read from the fitted curve at half-maximal effect; % is scaled to controls: 0 for no effect and ±100 for the full control effect; nearly all actives have a fitted effect of over 55% in size
TSHR antagonist – Antagonists of the Thyroid Stimulating Hormone Receptor: HTS campaign; Thyrotropin receptor (Homo sapiens), P16473; TSHR-expressing cells, TSH-stimulated cAMP HTRF, 2 h; active compounds read low; activity change, negative = inhibition, % at 11.5 µM; 330,000 compounds, 0.2% hits; AID 504810, 2011;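 active = activity change below a set negative limit, meaning inhibition stronger than a set level, cut at about -70% in these data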; also: % is scaled to controls: 0 for no effect and ±100 for the full control effect
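Competitive HTRF cAMP read-out (cryptate anti-cAMP antibody, cAMP-d2; 30 min, room temperature) in freshly harvested TSHR cells. Compounds added before TSH at EC80 (4nM final), followed by 2 hours' incubation at 37 deg C.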
TCR act – Activators of T cell receptors: qHTS campaign; primary human leukocytes, anti-CD3, IL-2 HTRF, 48 h; Potency, µM (top dose mostly 9.22 µM), without a hit: at the highest dose activation of IL-2 secretion, most hits filed as activators; 330,000 tested, under 10 active; AID 504894, 2011; also: % of control where 0% means no effect
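Using a-CD3 beads without co-stimulation, primary human leukocytes were exposed to compounds for 48 hr. An HTRF IL-2 kit measured the cytokine, with europium-to-d2 energy transfer producing emission at 665nm upon 320nm excitation.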
Numbers without * were called inactive; ? = inconclusive; · = no result given; [ ] = another dose, or the depositor's remark. Compounds with a hit are over-represented: about 0.75% of the library has one in this group of screens. Unless noted, calls follow the shape of the dose curve; as a rule, active = well fitted curve in the direction sought with a large enough effect; inconclusive = small, poorly fitted or top-dose-only effect, or another doubt; inactive = no such curve, though single readings can be large; an effect the other way counts as inactive or inconclusive.

SMILES	PKM2 act	uPA generation	TSHR antagonist	TCR act
COc1cccc(CNC(=O)CCCC(=O)NC(C)CCc2ccccc2)c1 (stereo not drawn)	6%	-2%	-130*	·
COC1C(CO)OC(n2c3c(Cl)cccc3c3c4c(c5c6cccc(Cl)c6[nH]c5c32)C(=O)NC4=O)C(O)C1O (stereo not drawn)	·	-9%	·	-31%
N#CC1=C(N)Oc2cc(O)ccc2C1c1cccnc1 (stereo not drawn)	9%	1%	-3	0%
CCC(C)(C)n1nnnc1C(c1ccccc1OC)N1CCN(C(=O)c2ccco2)CC1 (stereo not drawn)	1%	-1%	6	8%
CCn1cc(/C=C/c2cc[n+](C)cc2)c2ccccc21	·	3%	-17	4%
CCOC(=O)c1ccc(Nc2nc(C)cc(C)n2)cc1	·	4%	24	-3%
Cc1cc(NC(=O)CSc2ncn(-c3ccccc3)n2)no1	25µM*	7%	8	5%
Cc1cc(C)c(S(=O)(=O)/N=C2\C=C(Nc3ccc(C(=O)O)cc3)C(=O)c3ccccc32)c(C)c1	-15%	-5%	-48	-2%
Cc1ccc(S(=O)(=O)Nc2ccc3ccccc3n2)cc1	18%	-2%	7	-2%
O=C(N/N=C/c1ccc([N+](=O)[O-])o1)c1ccncc1	7%	-6%	7	7%
COc1cc2c(ccc3cc(OC)c(OC)c(O)c32)cc1O	?	10µM*	-3	-1%
Cn1c(-c2ccccc2)c(/C=N/NC(=O)c2ccc(O)cc2)c2ccccc21	-3%	3.5µM*	-4	1%
Cn1c(SCC(=O)c2ccccc2F)nnc1C1CC1	32µM*	-1%	-3	1%
O=C(NCCO)c1ccc2c3n(nc2c1)-c1ccc(Cl)cc1CO3	-3%	?	12	3%
CCOc1ccccc1NC(=O)C(NCCN(C)C)c1ccccc1 (stereo not drawn)	-1%	-11%	11	0%
CCOC(=O)COc1cccc2c(=O)n(CC(=O)NCc3ccccc3)ccc12	3%	0.2µM*	2	8%
CCC(=O)NC(Nc1sc2c(c1C(=O)OC)CCC2)C(Cl)(Cl)Cl (stereo not drawn)	-16%	3%	-72*	-5%[46.1 µM]
COc1ccccc1CNS(=O)(=O)c1ccc(Br)s1	1%	-8%	-2	-41%
CCOC(=O)c1sc(NC(=O)C2CC(=O)N(c3ccccc3OC)C2)nc1C (stereo not drawn)	·	5%	-7	6%
COCCNC(=O)c1cc(-c2ccccc2OC)on1	0%	7.1µM*	-10	3%
CN(C)S(=O)(=O)c1ccc(C(=O)Nc2nnc(-c3ccc4c(c3)CCCC4)o2)cc1	4%	4.5µM*	10	10%
CCOC(=O)N1CCN(S(=O)(=O)CCNC(=O)c2ccc(F)cc2)CC1	·	3%	22	0%
COc1ccc(S(=O)(=O)N2CCCCCC2)cc1NC(=O)CN1C(=O)CNC1=O	·	0%	13	0%[46.1 µM]
O=C1C(=O)N(CCS(=O)(=O)c2ccccc2)c2ccc(Cl)cc21	1%	?	-7	-1%
COc1ccc(Nc2nc(-c3cccs3)cs2)c(OC)c1	3%	2%	-5	1%
SMILES	PKM2 act	uPA generation	TSHR antagonist	TCR act
COc1ccc(N(C(=O)C(C)C)S(=O)(=O)c2cccs2)cc1	-5%	-25%	5	·
O=C1C2CCCN2C(c2ccc(F)cc2)N1c1ccc(Cl)cc1 (stereo not drawn)	0%	5µM*	3	3%
COC(=O)[C@@]1(Cc2ccc(F)cc2)[C@H]2c3cc(C(=O)N(C)C)n(Cc4ccc(C)o4)c3C[C@H]2CN1C(=O)c1ccccc1	7.1µM*	·	·	·
O=C(NC(C(=O)c1ccccc1)c1ccccc1)c1ccccc1 (stereo not drawn)	·	-1%	·	-32%
O=C(CN1C(=O)c2ccccc2S1(=O)=O)c1ccc2c(c1)OCCO2	5%	2µM*	-5	0%
Cc1cc(C)c(NC(=O)c2ccc3c(c2)NC(=O)C(C)S3)c(C)c1 (stereo not drawn)	·	11%	8	0%
Cc1ccc(C)c(N2CCN(S(=O)(=O)c3ccc4c(c3)CC(C)N4C(=O)C3CC3)CC2)c1 (stereo not drawn)	-2%[0.46 µM]	2%	-77*	4%
Cc1ccc(NC(=O)CCN2C(=O)C3CCCCC3C2=O)cc1[N+](=O)[O-] (stereo not drawn)	·	-3%	7	-4%
Cc1nc(NCc2ccccc2)c2nc(-c3ccccc3)n(CC(C)(C)CN(C)C)c2n1	-9%	·	·	·
N#Cc1ccc(C#Cc2ccc3oc4ccccc4c(=O)c3c2)cc1	·	-2%	-5	-4%
Cc1ccc(NC(=O)/C=C/c2ccc(Cl)cc2)nc1	0%	-2%	-8	1%
COc1ccc(-c2cc(C(F)F)n3ncc(C(=O)N4CCN(C(=O)c5ccco5)CC4)c3n2)cc1	-9%	10µM*	-8	-1%
CC(=O)Nc1ccc(N(CC(=O)NC2CCCCC2)C(=O)Cn2nnc(-c3ccccc3)n2)cc1	-8%	-4%	0	3%
Cc1cccc(NC(=O)COC(=O)C2COc3ccccc3O2)c1C (stereo not drawn)	·	0%	-1	3%[46.1 µM]
O=C(/C=C/c1ccccc1)c1cc(Br)ccc(=O)c1O	-1%	-18%	-85*	-1%
COc1cccc(-c2csc3nc[nH]c(=O)c23)c1	28µM*	-5%	6	6%
Cn1c(=O)n(C)c2cc(NS(=O)(=O)c3ccccc3)ccc21	18%	-8%	-2	6%
O=C1C=C(c2ccccc2)C(c2ccccc2)C1O (stereo not drawn)	·	4%	·	12%
Cc1cc(S(=O)(=O)Nc2c(NC3CCCCC3)c3ccccc3oc2=O)ccc1F	·	1%	29	-2%
COc1ccccc1CNc1ncnc2c1nnn2Cc1ccccc1	20µM*	-1%	-20	-2%
Cc1nc(SCC(=O)NCC2CCCO2)c2c3c(sc2n1)CCC3 (stereo not drawn)	-6%	-16%	-6	-2%
CSc1nc(Cl)c(Br)c(Nc2c[nH]c(=O)[nH]c2=O)n1	·	3%	·	-1%
Fc1ccccc1/C=C/c1ccc2ccccc2n1	-36%	11µM*	-1	-4%[46.1 µM]
CN(Cc1ccc(Cl)c(Cl)c1)C(=O)c1cccc(S(=O)(=O)N2CCN(Cc3ccccc3)CC2)c1	·	?	-32	-3%
CCN(C(=O)CN1C(=O)COc2ccc(S(=O)(=O)N3CCOCC3)cc21)c1ccc(OC)cc1	·	-7%	-140*	5%
CC1(C)c2ssc(=S)c2-c2ccccc2N1C(=O)c1ccco1	-2%	1%	-74*	·
Cn1c(CSCc2ccc(Cl)cc2Cl)n[nH]c1=S	28µM*	·	5	0%

Screens as filed in PubChem BioAssay.
